From PubChem
FLuc inh: blocks Photinus pyralis firefly luciferase activity; purified firefly luciferase, luminescence, 8 min; Potency, µM (top dose mostly 57.1 µM), for inactives: top-dose activity change, negative = inhibition, actives largely listed as inhibitors; 2.2% of 72,000 active; AID 411; note: nearly all actives have a fitted effect of over 40% in size
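Firefly luciferase (PKLight detection mix) with 10 uM ATP in pH 7.2 imidazole buffer (KCl, MgCl2, Tween 20, BSA). Compounds tested across a concentration series (qHTS). Luminescence read after 8 min at ambient temperature.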
HSD17B inhib: blocks hydroxysteroid 17-beta dehydrogenase activity; Q99714; recombinant HSD17B10, NADH fluorescence kinetic; Potency, µM (top dose mostly 57.1 µM), for inactives: top-dose activity change, negative = inhibition, actives largely listed as inhibitors; 7.6% of 75,000 active; AID 893;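 note: the protocol describes HADH2 (HSD17B10) and not the HSD17B4 of the title; nearly all actives have a fitted effect of over 70% in size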
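20 nM HADH2, pH 9.0 Tris/Tween; cpd preinc 15 min RT; start w/ 1 mM NAD+ + 90 uM b-hydroxybutyryl-CoA; kinetic fluor ex360/em450 q30s x 4 min; delta last-first.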
ALOX15 inhib: inhibitors of human 15-lipoxygenase (ALOX15). P16050. purified 15hLO-1, xylenol orange hydroperoxide absorbance. Potency, µM (highest dose often 57.1 µM), without a hit: at the top dose activity change, negative = inhibition, most hits filed as inhibitors. 1.4% of 74,000 active. AID 887; note: nearly all actives have a fitted effect of over 55% in size
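Purified human 15hLO-1 (40 nM final) in 25 mM Hepes pH 7.5, 0.01% Triton X-100 was preincubated with compound 15 min at room temperature, then reacted 6 min with 50 uM arachidonic acid; hydroperoxide detected by Fe-XO, 573/405 nm absorbance ratio.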
HADH2 inh: blocks human hydroxyacyl-CoA dehydrogenase type II. recombinant HADH2, NADH fluorescence, beta-hydroxybutyryl-CoA. 3.4% of 73,000 active. Potency, µM (doses to about 57.1 µM), without a hit: at the highest dose activity change, negative = inhibition, usual class: inhibitors. Q99714; note: nearly all actives have a fitted effect of over 60% in size
Target sequence (Q99714 whole entry, looked up, one chain of several): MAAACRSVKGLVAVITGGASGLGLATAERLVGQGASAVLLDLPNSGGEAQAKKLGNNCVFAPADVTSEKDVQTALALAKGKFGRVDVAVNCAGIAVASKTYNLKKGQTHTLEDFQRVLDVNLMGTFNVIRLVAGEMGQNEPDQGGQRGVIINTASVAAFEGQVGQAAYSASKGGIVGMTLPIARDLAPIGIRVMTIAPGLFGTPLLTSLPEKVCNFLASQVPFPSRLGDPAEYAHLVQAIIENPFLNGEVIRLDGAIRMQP
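His-tagged recombinant enzyme from E. coli, 20 nM, preincubated 15 min RT with compound; reaction started with 1 mM NAD+ and 90 uM beta-hydroxybutyryl-CoA in 100 mM Tris-HCl pH 9.0. NADH fluorescence (ex 360/em 450) read over 4 min; last-minus-first difference.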
ERK AVP inh: vasopressin-driven ERK pathway inhibition; HEK293-V1b, vasopressin-stimulated pERK AlphaScreen; Potency, µM (series often up to 57.5 µM), for the others: at the top dose activity, negative = inhibition, usual class: inhibitors; 0.99% of 72,000 active; AID 995; note: nearly all actives have a fitted effect of over 55% in size
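HEK293 cells stably expressing V1b receptor, preincubated 30 min at 37 °C with compound, then stimulated 5 min with 25 nM vasopressin. Phospho-ERK by AlphaScreen SureFire after 5 h RT; normalized to DMSO and vasopressin; AC50 by Hill fit.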
PK Bst: pyruvate kinase (B. stearothermophilus) modulation; purified pyruvate kinase, luminescence ATP production; ribose 5-phosphate activator present at AC10; Potency, µM; 1.2% of 51,000 active; AID 361; in the data active = potency below about 11 µM; inconclusive = mostly about 12 µM to 25 µM;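 the screen sought inhibitors and activators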;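 note: scaled between full activation by ribose 5 phosphate and full inhibition by luteolin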
* marks the source's active call; other numbers are inactive results; i = inactive; ? = inconclusive; / = not tested or not shown; [ ] = dose if it differs, or a comment. Hits are enriched below; roughly 11% of the tested compounds scored in any of these assays. Unless noted, calls come from the whole dose curve; as a rule, active = well fitted curve in the direction sought with a large enough effect; inconclusive = small, poorly fitted or top-dose-only effect, or another doubt; inactive = no such curve, though single readings can be large; an effect the other way counts as inactive or inconclusive. Unless noted, % is set by controls: 0 for no effect and ±100 for the full control effect; potency is the fitted concentration of half-maximal effect.

SMILES	FLuc inh	HSD17B inhib	ALOX15 inhib	HADH2 inh	ERK AVP inh	PK Bst
C[C@@H]1OC(OC2CC[C@@]3(C)C(CC[C@@]4(C)C3CC=C3C5CC(C)(C)CC[C@]5(C(=O)OC5OCC(O)[C@@H](O)[C@@H]5OC5O[C@@H](C)[C@H](O[C@H]6OC(CO)C(O)C(O)C6O)C(O)C5O)C(O)C[C@@]34C)C2(C)C)C(O)C(O)[C@H]1OC1OCC(O)C(O)[C@H]1O (some centres not stated)	/	9%	-10%	/	13µM*	/
NCC(=O)N[C@H](CO)C(=O)O	-3%[11.4 µM]	1%[11.4 µM]	9%[11.4 µM]	-4%[11.4 µM]	-6%[11.5 µM]	/
COc1ccc(NC(=O)Nc2ccc(N(C)C)cc2)cc1	13µM*	-8%	-7%	12%	-12%	/
CN(N=O)C(=O)N[C@H]1C(O)C(O)C(CO)O[C@@H]1O (some centres not stated)	/	5%	-13%	/	2%	/
CC(=O)OC(C)(C)C1Cc2cc3ccc(=O)oc3cc2O1 (configuration not stated)	/	25µM*	3%	/	-16%	/
COc1ccc2occ(C(=O)c3coc4ccc(O)c(CN(C)C)c34)c2c1	-4%	25µM*	?	-1%	?	/
Cc1ccc(-c2nnc(N(C)C(=O)c3cccnc3)s2)cn1	-2%	194%	7%	17%	-16%	>57
N#Cc1ccc2c(c1)N(CCCN1CCC(O)CC1)c1ccccc1S2	/	-4%	4%	/	35%	/
CCOC(=O)c1oc2cc(O)ccc2c(=O)c1-c1ccccc1OC	-5%	-5%	-2%	-18%	-8%	/
O=C(NCC1CCCO1)c1cc2ccccc2[nH]1 (configuration not stated)	-11%	32µM*	-4%	?	0%	>57
COc1cc(C2Oc3cc(C4Oc5cc(O)cc(O)c5C(=O)C4O)ccc3OC2CO)ccc1O (configuration not stated)	-3%[25.5 µM]	-17%	?	/	-9%	>26
Cn1c2ccccc2c2c(C(=O)NCc3ccco3)cn(C3CCCCC3)c(=O)c21	-1%	13µM*	-18%	5%	0%	/
CN(C)c1ccc(C2(c3ccc(N(C)C)cc3)OC(=O)c3cc(N(C)C)ccc32)cc1	/	32µM*	0%	7.9µM*	-21%	/
COCCCNC(=O)c1ccc2nc3ccccc3c(=O)n2c1	-2%	32µM*	0%	?	-16%	/
Cn1c(=O)c2c(ncn2CN2CCN(Cn3cnc4c3c(=O)n(C)c(=O)n4C)CC2)n(C)c1=O	2%[11.4 µM]	6%[11.4 µM]	14%[11.4 µM]	7%[11.4 µM]	-1%[11.5 µM]	/
O=c1cc(-c2ccccc2O)oc2cc(O)cc(O)c12	-27%[11.4 µM]	-6%	-8%[25.6 µM]	-23%	?	/
COC(=O)c1ccc(C(NC(=O)OCc2ccccc2)/C(=C/[C@@H](C)C(=O)NCCc2c[nH]c3ccccc23)c2cccnc2)cc1 (some centres not stated)	/	2%	0%	12%	9%	/
COc1ccc(NC(=O)CN2c3cccc4cccc(c34)S2(=O)=O)cc1	0%	?	-3%	3%	18%	1.4*
CCC(C)O (configuration not stated)	/	3%	5%	4%	7%	/
COC(=O)C1=C(C)N(Cc2ccccc2)C2=C3C(=O)OCCC3[C@@](O)(C(=O)OC)C(=O)N2C1c1ccccc1 (some centres not stated)	/	2%[11.4 µM]	6%[11.4 µM]	-1%[11.4 µM]	8%[11.5 µM]	/
COc1cc(-c2coc3cc(OCc4ccccc4)c(OC)c(O)c3c2=O)cc(O)c1OC	/	-4%	-9%	/	-16%	/
COc1cccc(NC(=O)c2cccc(OC)c2OC)c1	?	7%	7%	2%	-10%	/
CCOC(=O)Nc1ccc2c(c1)Nc1ccccc1S2	-1%	-8%	32µM*	?	12%	i
Cc1cc(=O)oc2cc(OCC(O)CN3CCc4ccccc4C3)ccc12 (configuration not stated)	0%	32µM*	-4%	?	-12%	>57
O=C(Cn1ncc2c1-c1ccccc1OC2)N1CCN(c2ccccn2)CC1	0%	?	2%	-29%	-22%	/
SMILES	FLuc inh	HSD17B inhib	ALOX15 inhib	HADH2 inh	ERK AVP inh	PK Bst
CC1=C(C(=O)N2CCOCC2)C(c2ccccc2F)C2=C(CCCC2=O)N1 (configuration not stated)	5%	25µM*	8%	25µM*	-7%	>57
CC(=O)Nc1ccc(S(=O)(=O)N2CCN(C(=O)N3CCOCC3)CC2)cc1	0%	-2%	14%	3%	-3%	3.2*
COC(=O)[C@@H]1C[C@@H]2CC[C@@H](O)C[C@@H]2N1Cc1ccc(C)s1	/	-8%	/	/	8%	/
CN(C)Cc1cc(C(C)(C)C)cc(CNC2CCCCC2)c1O	3%[11.4 µM]	3%[11.4 µM]	17%[11.4 µM]	9%[11.4 µM]	-8%[11.5 µM]	/
O=C1CC(c2ccccc2)Cc2nc(N3CCc4ccccc43)ncc21 (configuration not stated)	-2%	-9%	-2%	13µM*	5%	>57
Cn1c(SCC(=O)N2CCCCC2)nnc1-c1ccc(S(=O)(=O)N2CCOCC2)cc1	2%	25µM*	0%	-9%	1%	>57
c1ccc2oc(C3=NCCN3)cc2c1	-2%	32µM*	-6%[25.6 µM]	2%	-11%	/
Cc1cnc(NC(=O)c2ccc(-c3nc4ccccc4s3)o2)s1	-6%	25µM*	?	-10%	20µM*	i
Cc1cc(NC(=O)c2cc(-c3ccco3)on2)no1	-6%	-3%	-6%	-9%	-4%	>57
CC(=O)Nc1cccc(Oc2ccc(-c3noc(C)n3)cc2)c1	13µM*	15%	-10%	15%	?	i
O=C(c1ccc2nc(-c3ccco3)c(-c3ccco3)nc2c1)N1CCN(c2ccccc2)CC1	-4%	13µM*	3.2µM*	16µM*	?	>57
COCCn1c(=O)c(-c2ccc(Cl)cc2)nc2cnc(N(C)C)nc21	-8%[11.4 µM]	-28%	0%	23%	21%	/
CCOC(=O)N1CCC(NC(=O)c2cc3c(=O)n(C)c4ccccc4c3n2C)CC1	2%	?	-1%	?	-29%	/
O=C(NCCO)c1ccc(Cc2nc3ccccc3[nH]2)cc1	/	5%	6%	4%	/	/
CCc1ccccc1N1CSC2=C(C#N)C(c3cc(OC)c(OC)cc3OC)CC(=O)N2C1 (configuration not stated)	-21%	?	?	?	-27%	>57
COc1ccc(-c2noc(-c3ccc(Cl)cc3)n2)cc1	?	6%	-2%	7%	2%	5.4*
CCOC(=O)c1ccc(NCc2nc3ccccc3[nH]2)cc1	16µM*	-2%	9%	6%	?	/
C=CCOC(=O)COc1ccc2c(C)c(C)c(=O)oc2c1	-12%	25µM*	9%	23%	-9%	/
O=C1C2=CC[C@H]3C(=O)N(c4cccc(Oc5ccccc5)c4)C(=O)[C@@H]3[C@@H]2[C@H](O)[C@@H]2O[C@H]12	-1%[11.4 µM]	-15%[11.4 µM]	-3%[11.4 µM]	-14%[11.4 µM]	16%[11.5 µM]	/
COCCn1c(=O)c(C)nc2cnc(N3CCNCC3)nc21	2%[11.4 µM]	32µM*	17%	-5%	1%	/
COCC(=O)N1CCC2(CC1)CCN(c1ccccc1)CC2	0%[11.4 µM]	-3%	1%	9%	16%	/
COc1cc(NC(=O)C(C)C)ccc1NC(=O)c1ccco1	20µM*	-2%	-6%	1%	0%	/
COc1cccc(C2=CC(c3ccccc3)n3ncnc3N2)c1 (configuration not stated)	4%[25.5 µM]	/	/	/	/	>26
CCOC(=O)N1CCC(NC(=O)CS(=O)Cc2nc(-c3ccc(OC)c(OC)c3)oc2C)CC1 (configuration not stated)	-2%	25µM*	0%	-15%	20%	>57
